Screening results from PubChem BioAssay.
TrxR1 substrate: qHTS Assay for Substrates of Mammalian Selenoprotein Thioredoxin Reductase 1 (TrxR1): qHTS; AID 588456, 2011; 390,000 tested, 0.01% active; purified TrxR1 substrate turnover, NADPH consumption readout; Thioredoxin reductase 1, cytoplasmic (Rattus norvegicus), O89049; Potency, µM (titrated, usually from 114 µM), for the others: at the top dose activity change, negative = substrate turnover; further: nearly all actives have a fitted effect of over 50% in size
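Rat TrxR1, dispensed at 90 nM, was prereduced with 400 uM NADPH (final) for 5 min at ~22 deg C, then incubated with compound 15 min before 400 uM selenite. A first-read NADPH fluorescence drop versus no-compound background flagged substrates.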
Sfp PPTase inh: qHTS Assay for Inhibitors of Bacillus subtilis Sfp phosphopantetheinyl transferase (PPTase); Potency, µM, without a hit: largest response in the series, negative = inhibition, actives largely listed as inhibitors; 4'-phosphopantetheinyl transferase ffp (Bacillus subtilis), Q9F4F7; 310,000 tested, 3.5% active; Biochemical Sfp PPTase activity, qHTS;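 further: the enzyme is Sfp with the accession as filed and its product quenches rhodamine fluorescence; 0% = enzyme reaction without inhibitor and -100% = no enzyme wells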
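After 15 min at room temperature with compound, 15 nM Sfp received 5 uM rhodamine-CoA plus 12.5 uM BHQ-2-ybbR (50 mM Hepes pH 7.6, 10 mM MgCl2). Rate came from the fluorescence difference over 30 min, ex 525/em 598 nm.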
GLS inhibitor: qHTS for Inhibitors of Glutaminase (GLS); GLS enzymatic activity, qHTS titration; Potency, µM (titrated, usually from 45.5 µM), for inactives: at the top dose activity change, negative = inhibition, hits mostly inhibitors; 410,000 tested, 0.21% active
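hKGA in 45 mM KH2PO4 pH 8.2, 0.02% Tween-20 with pin-transferred compounds; 1 mM L-glutamine (stock) plus glutamate oxidase/HRP/Amplex Red coupling added. Fluorescence read initially and after 30 min at RT.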
VDR inhibitor: Inhibitors of the vitamin D receptor (VDR): qHTS | Vitamin D3 receptor (Homo sapiens), P11473 | VDR-SRC2-3 peptide fluorescence polarization, 2 h | Potency, µM, without a hit: max response, negative = inhibition, most hits filed as inhibitors | 400,000 tested, 0.93% active | AID 504847, 2011
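Fluorescence polarization assay of small-molecule disruption of VDR binding to coregulator peptide SRC2-3. Compounds and controls pin-transferred, then read after 2 h incubation at ambient room temperature.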
rTrxR1 inhibitor: qHTS Assay for Inhibitors of Mammalian Selenoprotein Thioredoxin Reductase 1 (TrxR1): qHTS; Potency, µM (top dose mostly 114 µM), for the others: top-dose activity change, negative = inhibition, most hits filed as inhibitors; recombinant rTrxR1, NADPH fluorescence consumption, selenite substrate; AID 588453, 2011; 390,000 tested, 1% active; further: nearly all actives have a fitted effect of over 65% in size
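Rat TrxR1 (90 nM in the dispensed reagent) was pre-reduced with 400 uM NADPH for 5 min at room temperature, then incubated with compound for 15 min. After 400 uM selenite was added, NADPH fluorescence (Ex 340/Em 450 nm) was followed for 8 min.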
GCN5L2 inh: qHTS Assay for Inhibitors of GCN5L2 | Histone acetyltransferase KAT2A (Homo sapiens), Q92830 | GCN5L2 HAT assay, ThioGlo1 CoA-SH fluorescence | Potency, µM (top dose mostly 58.9 µM), for inactives: top-dose activity change, negative = inhibition, hits mostly inhibitors | 390,000 tested, 0.21% active | AID 504327, 2011
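Fluorescence readout, Ex340nm/Em540nm: ThioGlo1 (50uM final) reacts with free CoA thiol released as 20nM GCN5L2 acetylates H3(1-25) peptide (75uM) using acetyl-CoA (70uM). Compound and enzyme sat 15 min beforehand; 20 min room-temperature reaction.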
* hit, by the source's call; ? = inconclusive; . = no result given; ! = a repeat was not active; [ ] = remark or other dose. Rows were chosen to be rich in hits. Some 3.8% of all compounds tested hit in one or more screens of this group. The call rests on the fitted dose curve; in most records, active means well fitted curve in the direction sought with a large enough effect; inconclusive means small, poorly fitted or top-dose-only effect, or another doubt; inactive means no such curve, though single readings can be large; an effect the other way counts as inactive or inconclusive. Unless noted, on the % scale 0 is the no-effect control and ±100 the full control effect; potency means the concentration at half of the fitted maximal effect.

SMILES	TrxR1 substrate	Sfp PPTase inh	GLS inhibitor	VDR inhibitor	rTrxR1 inhibitor	GCN5L2 inh
Cc1ccc(O)c(NC2=C(Cl)C(=O)N(Cc3ccccc3)C2=O)c1	-4%	7.1µM*	25%	?	10µM*	-7%
Cn1cnnc1SCC(=O)N1N=C(c2ccc(Cl)cc2)CC1c1ccco1 (configuration not stated)	3%	50µM*	2%	-1%	21%	-10%
Cc1cc(C2=NNC(=NCc3ccccc3)SC2)c(C)n1-c1c(C)n(C)n(-c2ccccc2)c1=O	4%[57.1 µM]	-3%	3%	8%	6%[57.1 µM]	-8%
Cc1nn(-c2ccccc2)c(OC(=O)C(C)(C)C)c1Sc1ccccc1	-3%	.	2%	79µM*	51%	-3%
Cc1ccc2c(c1)CC1(CN2C)C(=O)OC(C)(C)OC1=O	2%	1%	7%	-21%	20µM*!	1%
CCc1ccccc1NC(=O)CSc1nc2c(oc3ccccc32)c(=O)n1-c1ccccc1F	9%	.	4%	14%	28%	-5%
Oc1ccccc1C(Nc1nccs1)c1ccc2cccnc2c1O (configuration not stated)	-2%	23%	16µM*	7%	?	-1%
CCOC(=O)C1=C(c2ccccc2)N=c2s/c(=C\c3cccc(O)c3)c(=O)n2C1c1cccs1 (configuration not stated)	2%	30%	-21%	-4%	15%	-11%
Cc1ccc(-n2c(C)cc(-c3csc(N)n3)c2C)cc1	-7%	?	1%	14%	?	3%
CCOC(=O)CSc1cc(C)nc(N)n1	6%[57.1 µM]	6%	-6%	-13%	-1%[57.1 µM]	-6%
C=C(C)COc1ccc2c(CC)cc(=O)oc2c1	37%	56µM*	-14%	?	22%	1%
CCCS(=O)(=O)c1nnnn1-c1cccc(OC)c1	10%	-24%	0%	?	3.5µM*	-21%
COc1cc(C(=O)N/N=C(\C)c2ccc(NC(=O)Cc3ccccc3)cc2)ccc1O	-2%	10%	11%	-5%	4%	-1%
COCCn1c(=O)c(C)nc2cnc(N3CCNCC3)nc21	.	22%	.	-4%	.	?
O=C(O)Cc1c[nH]c2ccc(O)cc12	23%[57.1 µM]	.	17%	50µM*!	11µM*!	-12%
CCCCCCCc1c(C#N)c(N)[nH]c(=S)c1C#N	-7%[57.1 µM]	-3%	0%	?	?	-5%
Cc1[nH]c2ccccc2c1C(=O)CN1CCC(C)CC1	-4%	24%	-5%	-14%	35µM*	-3%
CC1(C)Cc2c(c(-c3ccco3)nc3sc4c(NCC5CCCO5)ncnc4c23)CO1 (configuration not stated)	37%	20µM*	-12%	89µM*	?	17%
O=C(O)c1cc(Br)ccn1	5%[57.1 µM]	35µM*	-2%	-9%	5%[57.1 µM]	-3%
